Screening results from PubChem.
Rows were chosen to be rich in hits. Some 2.3% of all compounds tested hit in one or more screens of this group.
Calpain2 inh = inhibitors of pig calpain II, primary screen, biochemical, fluorogenic peptide substrate, 1536-well | 220,000 tested, 0.37% active | inhibition, % at 16 µM | purified calpain II, 30 min;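 active means inhibition above about 50%, limit read from the data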
MIN6 prolif = inducers of MIN6 beta-cell proliferation, primary screen, ATP luminescence, uHTS. MIN6 cells proliferation, ATPlite luminescence, 48 h; cells starved in 0.2% serum; 100% = growth in 10% serum. proliferation, % at 10 µM. 330,000 tested, 0.29% active. AID 2380, 2010;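 active means compounds whose signal lies at least 3.5 SD above the mean of all wells on their plate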;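 further: 0% = DMSO-treated cells in low-serum medium and 100% = 10% serum control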
H9c2 TAG inh = inhibitors of triacylglycerol accumulation, primary screen, cell-based, uHTS, fluorescence, H9c2; H9c2 cells, Nile Red lipid (TAG) fluorescence; cells loaded with 200 µM oleic acid; inhibition, % at 12.5 µM; 230,000 tested, 0.66% active; AID 651582, 2012;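 active means pattern-corrected inhibition of lipid staining of at least 50% with the nuclear-stain viability signal not falling by more than 50%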;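 further: 0% = DMSO wells and 100% = triacsin C control wells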
FAS TE block = FAS thioesterase domain inhibitors, primary screen, biochemical, fluorescence intensity, uHTS; recombinant FAS-TE, OMFH fluorogenic substrate, fluorescence endpoint; inhibition, % at 15 µM; 360,000 tested, 0.67% active; Fatty acid synthase (Homo sapiens), P49327; AID 602261, 2012;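 active means compounds whose normalised, plate-corrected inhibition of enzyme fluorescence in the single-dose primary screen is 50% or more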;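 further: 0% = DMSO with enzyme and 100% = substrate without enzyme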
aDG glyco act = activators of alpha-DG glycosylation, primary screen, uHTS, Pro5-aDG cells, AlphaScreen | alpha-DG glycosylation AlphaScreen (IIH6); 0% Pro5, 100% B10-LARGE cell signal | activation, % at 10 µM | 360,000 tested, 0.22% active | AID 624168, 2012;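 active means activation of at least 8% versus controls, or a plate z-score of at least 8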;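 further: Pro5 are CHO cells carrying HIG-tagged alpha-DG that lacks glycosylation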
Cardio protect = cardioprotection against H2O2-induced cell death, primary screen, uHTS, H9c2 cells, ATPLite luminescence; H9c2 cardiomyocytes, H2O2 injury protection, 2 h; 360,000 tested, 0.63% active; AID 588492, 2011; protection from H2O2 cell death, % at 20 µM;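 active means compounds giving at least 50% protection of heart cells from peroxide-induced death in the single-dose screen, raw or plate-pattern-corrected value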;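 further: 0% = DMSO wells with peroxide and 100% = DMSO wells without peroxide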
TAG conf = triacylglycerol accumulation inhibitors, retest, confirmation, cell-based, single concentration, Nile Red fluorescence, H9c2; shares compounds with H9c2 TAG inh; H9c2 lipid accumulation; cells loaded with 200 µM oleic acid; inhibition, % at 12.5 µM; 990 tested, 71% active; AID 651629, 2012;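 active means mean inhibition across replicates of 40% or more; inactive means mean inhibition below 40%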;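 further: plate controls were DMSO only wells for no effect and Triacsin C treated wells for full effect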
* marks the source's active call; other numbers are inactive results; i = inactive; x = no result given.

SMILES	Calpain2 inh	MIN6 prolif	H9c2 TAG inh	FAS TE block	aDG glyco act	Cardio protect	TAG conf
COc1ccc(-c2sc3ccc(N4CCOCC4)cc3c2C#CC(C)(C)O)cc1	x	-5	64*	-1	0	7	53*
CCn1c(COc2ccc(C(C)C)cc2)nnc1SCC(=O)Nc1nccs1	-12	-5	57*	-4	0	-1	15
CSc1nc2sc3c(c2c(=O)[nH]1)CCCC3	-8	-3	x	-1	0	-7	x
O=C(CCC1CCCCC1)NCCN1C2=NC[C@H](Cc3ccccc3)N2C[C@H]1Cc1ccc(O)cc1	-23	-8	x	6	0	0	x
Cc1ccc(-n2cc(CNCCCn3cccn3)c(-c3cccc(C)c3)n2)cc1	14	-8	52*	6	0	-10	52*
COC(=O)c1ccc(C(=O)OC)c(NC(=O)CN2CCN(c3ccc(OC)cc3)CC2)c1	-8	-1	56*	7	0	-4	20
NC1=NC[C@H](Cc2ccccc2)N1CCc1cc(C(F)(F)F)cc(C(F)(F)F)c1	-19	-8	55*	-111	0	7	46*
CCN(CC)S(=O)(=O)c1ccc(N2CCOCC2)c(NC(=O)c2[nH]c(C)c(C(C)=O)c2C)c1	x	-4	69*	-2	-1	48	75*
CN(C)CCCNC(=O)C[C@H]1C[C@H](C(=O)N2CCCCC2)[C@@]2(C)c3[nH]c4cc(-c5ccco5)ccc4c3CCN2C1=O	x	x	58*	-4	0	16	22
CC1(C(=O)Nc2ccc3c(c2)OCO3)Cc2c(-c3ccc4c(c3)OCO4)ccnc2O1 (centres undefined)	x	x	27	10	0	0	x
CC(=O)NNc1nc(-c2ccc(C)cc2)cs1	-30	-3	x	-9	0	-1	x
OC(c1cccc(Cl)c1)c1ncc(-c2ccc(Oc3ccccc3)cc2)[nH]1 (centres undefined)	x	x	4	16	0	-25	x
CC(C)(C)c1ccc(/C=N/NC(=O)Cc2c[nH]c3ccccc23)cc1	-29	-6	58*	22	0	-16	42*
N#CC(C#N)=c1ccc2c(c1)N1C(c3ccccc3)=CC(c3ccccc3)C3CCCCC31N=2 (centres undefined)	14	-6	89*	-1	0	1	119*
COc1ccccc1NC(=O)CN(Cc1ccco1)C(=O)c1ccc(N2CCCC2=O)cc1	x	-1	-13	-7	0	17	x
CCCN(CCC)CCNC(=O)c1cc2c(=O)n(CC)c3ccccc3c2s1	-230	-6	52*	-2	0	5	68*
CC(C)n1cc(/C=C2/NC(=O)N(c3cccc(Cl)c3)C2=O)c2ccccc21	-20	-2	55*	22	3	0	23
CC(NC(=O)CCCc1c[nH]c2ccccc12)c1ccc(F)cc1 (centres undefined)	x	-3	x	-4	0	1	x
CN1CCN(Cc2cn(C)nc2-c2ccccc2F)CC1c1ccccc1 (centres undefined)	9	2	-3	-3	0	1	x
CCOc1ccccc1NC(=O)CCC(=O)Nc1ccccc1OCC	-37	1	59*	-8	0	6	49*
Cc1cc(N2CCOCC2)nc2ccc(NC(=O)C3CCC(C)CC3)cc12 (centres undefined)	-443	-4	54*	-4	0	24	37
CCN(CC)c1ccc(N2C(=O)C3CCCCC3C2=O)cc1[N+](=O)[O-] (centres undefined)	26	-2	x	5	0	-6	x
COc1ccc(Cl)cc1C(=O)NNC(=O)CCNC(=O)c1ccccc1	x	x	-3	-3	0	1	x
O=C(NC(c1ccc(-c2ccccc2)cc1)c1cnccn1)C1CCN(Cc2cccc(C(F)(F)F)c2)CC1 (centres undefined)	x	x	-3	20	3	-2	x
COc1ccc(-c2nn(-c3ccccc3)cc2/C=C/C(=O)OCC(=O)Nc2ccccc2C#N)cc1	-8	-5	67*	0	0	-2	77*
SMILES	Calpain2 inh	MIN6 prolif	H9c2 TAG inh	FAS TE block	aDG glyco act	Cardio protect	TAG conf
CCOc1ccccc1NC(=O)CN1CCN(C(=O)C2CCCO2)CC1 (centres undefined)	x	6	11	-4	0	-2	x
COc1ccc(C2NC(c3ccc(OC)cc3)C(C)C(=O)C2C)cc1 (centres undefined)	x	1	x	15	0	-2	x
COc1ccc(-c2nn(Cc3ccccc3)cc2C(=O)N2CCN(c3ncccn3)CC2)cc1	x	-2	-29	2	0	10	x
Cc1nc2scc(-c3ccccc3)c2c(=O)n1N	-3	-5	6	-7	0	8	x
CSc1sc(-c2ccnc(=S)[nH]2)c(-c2ccccc2)c1C#N	-16	0	75*	10	0	0	4
O=c1cc(-c2ccccc2)oc2ccccc12	x	0	x	-3	0	6	x
CN(C)CCCNc1nc2sc3c(c2c(=O)n1CCc1ccccc1)CCCCC3	-13	-4	60*	49	0	-13	34
C/C(=N\Nc1cc(N2CCOCC2)nc(C)n1)c1ccc(F)cc1	x	-1	52*	2	0	-2	38
COc1ccc(C(=O)Nc2ccc(Cl)cc2C(=O)NCc2ccco2)cc1	-36	-1	61*	13	0	-4	73*
CC1=C(C(=O)N(C(C)C)C(C)C)CC(CC(=O)NC2CCCCC2)C(=O)N1Cc1ccc(C(C)(C)C)cc1 (centres undefined)	x	x	x	10	0	-2	x
COc1ccc(NC2=NC(=S)N(c3ccc(C)cc3)C23CCCCC3)cc1	37	-3	57*	-5	0	-2	30
CN(C)c1ccc(CN2CCC(C(=O)NC(c3ccc(F)cc3)c3ccc4ccccc4n3)CC2)cc1 (centres undefined)	x	x	56*	0	2	-15	38
C=CCN(C(=O)CCC(=O)Nc1cc(C)on1)C(C(=O)NC1CCCC1)c1ccc(Cl)cc1 (centres undefined)	x	1	x	2	0	-4	x
C[C@@H]1CN([C@H](C)CO)C(=O)c2cccc(NC(=O)Nc3ccc(C(F)(F)F)cc3)c2O[C@H]1CN(C)S(=O)(=O)c1cccs1	x	-6	71*	32	0	6	63*
Cc1cc2c3c([nH]c2cc1S(=O)(=O)N1CCC2(CC1)OCCO2)CCCC3=O	x	-2	x	-3	1	-9	x
